# Experimental data published in PubChem BioAssay (NCATS).
# “And” between values parts separate entries of the source, which are not always exact repeats. Identical values can stand only once. Unmarked numbers belong to inactive results. Records with an inconclusive call do not appear. The source made the active and inactive calls. Unless noted, calls come from the whole dose curve.
# Assays:
# [1] = Cell Viability - BJ (AID 421); conditions: BJ fibroblast viability, qHTS;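 note: potency is the fitted concentration of half-maximal effect; cells exposed to compound for 40 hours at 37 °C before readout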
# Outline: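 Luminescent ATP signal (CellTiter-Glo, 20 min at room temperature) served as the read-out of viable BJ cells after 40 hours of compound treatment. Responses were scaled between DMSO and 100 uM tamoxifen, and AC50 values were obtained by Hill modeling.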
# [2] = Cell Viability - Jurkat (AID 426;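 active = dose-dependent loss of cell ATP signal giving a full or clear fitted curve, ranked by lower potency value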; note: potency is the fitted concentration of half-maximal effect); conditions: qHTS
# Outline: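 Jurkat (clone E6-1, human T-cell leukemia) cells, 5000/well in complete medium, were exposed to compound for 40 hr at 37 °C. Viability was read as intracellular ATP by CellTiter-Glo luminescence; AC50 came from Hill fits of concentration-response data.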
# [3] = Cell Viability - Hek293 (AID 427;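 active = compounds whose dose-response curve shows a full or clear partial loss of cell viability, called from curve shape rather than a numeric limit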;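 note: potency is the fitted concentration of half-maximal effect; cells exposed to compound for 40 hours at 37 °C before reading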); conditions: qHTS
# Outline: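 Luminescent ATP read-out (CellTiter-Glo, 20 min RT) after 40 hr compound exposure at 37 °C in complete medium. Signal normalized to DMSO (basal) and 100 uM tamoxifen (100% inhibition); concentration-response fitted with the standard Hill equation to give AC50.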
# [4] = Cell Viability - HepG2 (AID 433); conditions: qHTS;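 note: potency is the fitted concentration of half-maximal effect; potency for ATP loss meaning cytotoxicity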
# Outline: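 In this qHTS format, a 40 h, 37 °C compound incubation of HepG2 cells in complete medium precedes a 20 min CellTiter-Glo step at room temperature. Tamoxifen and doxorubicin serve as positive controls; Hill-equation fits yield AC50.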
# [5] = Cell Viability - MRC5 (AID 434); conditions: MRC5 lung fibroblast viability, qHTS;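 note: potency is the fitted concentration of half-maximal effect; potency reflects cytotoxicity seen as loss of intracellular ATP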
# Outline: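 MRC5 normal human lung fibroblasts (1500/well) were treated with compounds for 40 hr at 37 °C in complete medium, and viable cells were measured as intracellular ATP by CellTiter-Glo luminescence. AC50 came from Hill fits, normalized to DMSO and 100 uM tamoxifen.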
# [6] = Cell Viability - SK-N-SH (AID 435); conditions: SK-N-SH neuroblastoma cell viability qHTS;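 note: potency is the fitted concentration of half-maximal effect; compound exposure lasted 40 h at 37 °C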
# Outline: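 Human neuroblastoma line, 40 h exposure at 37 °C, ATP quantified via luciferase luminescence; DMSO and 100 uM tamoxifen define 0 and 100% inhibition for AC50 fitting.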
# [7] = Cell Viability - N2a (AID 540; active = well fitted curve in the direction sought with a large enough effect; an effect the other way counts as inactive or inconclusive;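 note: plate controls were DMSO alone for no effect and tamoxifen control for full effect; nearly all actives have a fitted effect of over 45% in size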); conditions: N2a mouse neuroblastoma cell viability; series mostly up to 92.2 µM
# Outline: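 Mouse neuroblastoma N2a cells (1500/well) were preincubated 5 hr at 37 °C, then exposed to compounds for 40 hr at 37 °C in complete medium. Viability was read as intracellular ATP by CellTiter-Glo luminescence; AC50 from Hill fits.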
# [8] = Cell Viability - NIH 3T3 (AID 541; active = well fitted curve in the direction sought with a large enough effect; an effect the other way counts as inactive or inconclusive;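 note: plate controls were DMSO alone for no effect and tamoxifen positive control for full effect; nearly all actives have a fitted effect of over 25% in size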); conditions: NIH 3T3 cell viability, qHTS; series mostly up to 92.2 µM
# Outline: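 NIH 3T3 mouse embryo fibroblasts (1000 cells/well) were plated in complete medium and treated with compound for 40 hr at 37 °C. Viability was read as intracellular ATP by CellTiter-Glo luminescence; AC50 values came from Hill-equation fits of concentration-response data.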
# [9] = Cell Viability - HUV-EC-C (AID 542; active = well fitted curve in the direction sought with a large enough effect; an effect the other way counts as inactive or inconclusive; note: % is set by controls: 0 for no effect and ±100 for the full control effect; nearly all actives have a fitted effect of over 35% in size); conditions: HUV-EC-C endothelial cell viability, qHTS; series mostly up to 92.2 µM
# Outline: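 HUV-EC-C normal human vascular endothelial cells, 1000 cells/well, pre-incubated 5 hr at 37 °C, then exposed to compounds for 40 hr at 37 °C in complete medium. Viability measured as intracellular ATP by CellTiter-Glo luminescence; AC50 from Hill fits.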
# [10] = Cell Viability - H-4-II-E (AID 543; active = well fitted curve in the direction sought with a large enough effect; an effect the other way counts as inactive or inconclusive; note: % is set by controls: 0 for no effect and ±100 for the full control effect; nearly all actives have a fitted effect of over 35% in size); conditions: H-4-II-E rat hepatoma viability; series mostly up to 92.2 µM
# Outline: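 Rat hepatoma H-4-II-E cells (1500/well) were plated, incubated 5 hr at 37 °C, then exposed to compounds for 40 hr at 37 °C. Cellular ATP was read by CellTiter-Glo luminescence; AC50 came from Hill-equation fits of concentration-response data.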
# [11] = Cell Viability - SH-SY5Y (AID 544; active = well fitted curve in the direction sought with a large enough effect; an effect the other way counts as inactive or inconclusive;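 note: 0% = DMSO alone and -100% = 100 µM tamoxifen; nearly all actives have a fitted effect of over 55% in size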); conditions: SH-SY5Y neuroblastoma cell viability; series mostly up to 92.2 µM
# Outline: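 Human neuroblastoma SH-SY5Y cells (1500/well) in complete medium were exposed to compounds for 40 hr at 37 °C; intracellular ATP was then quantified by CellTiter-Glo luminescence after 20 min at room temperature. AC50 came from Hill-equation concentration-response fits.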
# [12] = Cell Viability - Renal Proximal Tubule (AID 545; active = well fitted curve in the direction sought with a large enough effect; an effect the other way counts as inactive or inconclusive;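 note: 0% = DMSO only and -100% = 100 µM tamoxifen; nearly all actives have a fitted effect of over 40% in size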); conditions: renal proximal tubule cells viability, primary cells of rat origin; series mostly up to 91.7 µM
# Outline: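 In this qHTS format, normal rat kidney-derived proximal tubule cells in complete culture medium receive compound titrations, then sit 40 hours at 37 °C before luciferase-based ATP quantitation; potency is reported as AC50 from concentration-response curves.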
# [13] = Cell Viability - Mesenchymal (AID 546; active = well fitted curve in the direction sought with a large enough effect; an effect the other way counts as inactive or inconclusive;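 note: cells exposed to compound for 40 hours before reading; 0% = DMSO only and -100% = 100 µM tamoxifen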); conditions: mesenchymal cells viability, qHTS; series mostly up to 91.7 µM
# Outline: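 Normal human renal glomerulus-derived kidney mesenchymal cells, 1000 per well in complete medium, were treated with compounds for 40 hr at 37 °C. Viability was read as intracellular ATP by CellTiter-Glo luminescence; AC50 values came from Hill-equation fits of qHTS concentration-response data.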
# [14] = target: Cytochrome P450 1A2 (Homo sapiens) (UniProt P05177); experiment: p450-cyp1a2 (AID 410); conditions: recombinant CYP1A2, luciferin-ME demethylation, luminescence; series mostly up to 57 µM; note: potency is the fitted concentration of half-maximal effect;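 for activity change, negative = inhibition: -100% = full effect of reference inhibitor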
# Chain of Cytochrome P450 1A2 (Homo sapiens) (P05177 whole entry, looked up): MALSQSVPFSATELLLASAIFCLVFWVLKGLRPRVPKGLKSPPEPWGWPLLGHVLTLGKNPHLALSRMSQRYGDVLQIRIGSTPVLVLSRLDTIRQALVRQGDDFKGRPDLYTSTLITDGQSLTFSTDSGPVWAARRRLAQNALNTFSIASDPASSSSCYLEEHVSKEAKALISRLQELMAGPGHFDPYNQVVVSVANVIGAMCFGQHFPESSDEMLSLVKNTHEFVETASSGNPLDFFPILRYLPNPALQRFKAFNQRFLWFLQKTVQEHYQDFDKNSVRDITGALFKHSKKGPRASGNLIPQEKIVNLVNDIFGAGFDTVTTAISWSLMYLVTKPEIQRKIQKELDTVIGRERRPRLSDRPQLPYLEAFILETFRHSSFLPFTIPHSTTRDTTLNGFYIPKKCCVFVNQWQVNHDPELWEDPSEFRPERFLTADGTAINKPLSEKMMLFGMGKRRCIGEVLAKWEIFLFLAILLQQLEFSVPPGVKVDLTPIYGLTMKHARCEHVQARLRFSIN
# Outline: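 Human CYP1A2 (20nM) demethylated Luciferin-ME at its Km (100uM) in 100mM KPO4. After 10 min compound preincubation, NADPH regeneration ran the reaction 60 min at room temperature. Luciferin was read by luminescence, normalized to 57 uM furafylline.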
# [15] = target: Glucocorticoid receptor (Homo sapiens) (UniProt P04150); experiment: GR-EFC Redistribution (AID 451); conditions: CHO-K1 GR-EFC translocation, beta-gal luminescence, 2 h; note: potency is the fitted concentration of half-maximal effect
# Chain of Glucocorticoid receptor (Homo sapiens) (P04150 whole entry, looked up, the tested form may be a part): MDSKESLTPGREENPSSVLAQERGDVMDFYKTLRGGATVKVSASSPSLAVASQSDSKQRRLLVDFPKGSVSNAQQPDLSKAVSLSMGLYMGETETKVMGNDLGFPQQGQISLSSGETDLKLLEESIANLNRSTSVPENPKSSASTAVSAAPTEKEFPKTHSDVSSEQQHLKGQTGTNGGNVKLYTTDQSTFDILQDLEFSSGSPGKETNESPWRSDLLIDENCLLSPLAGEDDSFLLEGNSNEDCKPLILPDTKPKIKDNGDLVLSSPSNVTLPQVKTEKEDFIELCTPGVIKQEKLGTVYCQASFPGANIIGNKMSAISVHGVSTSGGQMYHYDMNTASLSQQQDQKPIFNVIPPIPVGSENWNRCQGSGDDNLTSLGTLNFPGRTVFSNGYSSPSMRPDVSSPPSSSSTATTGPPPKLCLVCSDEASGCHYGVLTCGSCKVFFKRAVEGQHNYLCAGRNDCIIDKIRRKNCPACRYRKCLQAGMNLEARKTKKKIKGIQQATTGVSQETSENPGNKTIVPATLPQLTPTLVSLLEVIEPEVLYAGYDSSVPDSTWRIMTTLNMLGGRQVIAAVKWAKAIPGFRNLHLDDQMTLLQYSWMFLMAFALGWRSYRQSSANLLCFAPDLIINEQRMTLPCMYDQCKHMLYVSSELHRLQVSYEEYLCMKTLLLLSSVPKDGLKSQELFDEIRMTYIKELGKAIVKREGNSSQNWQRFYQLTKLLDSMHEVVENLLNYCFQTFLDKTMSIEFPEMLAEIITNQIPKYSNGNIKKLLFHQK
# Outline: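 CHO-K1 cells stably expressing nuclear-localized β-gal enzyme acceptor and GR fused C-terminally to the enzyme donor fragment; ligand-driven nuclear translocation restores β-gal by complementation. Compounds titrated up to 46 uM final, 2 h at 37 °C; luminescence read.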
# [16] = AP1 Signaling Pathway (AID 357; active = well fitted curve in either direction with a large enough effect, not every such curve was filed as active;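 note: ME-180 reporter cells stimulated with EGF at its EC50 level; % is set by controls: 0 for no effect and ±100 for the full control effect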); conditions: ME-180 AP-1-bla reporter, EGF-induced, beta-lactamase ratio, 5 h; series mostly up to 38 µM
# Outline: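 AP-1-bla ME-180 cells, Opti-MEM + 0.5% dialyzed FBS, plated overnight 37 °C. Cpd titration + EC50 EGF, 5 h 37 °C. CCF4 2.5 h RT; ex 405, em 460/530 ratio → %activity, AC50.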
# [17] = NFAT Signaling Pathway (AID 444; active = well fitted curve in either direction with a large enough effect, not every such curve was filed as active;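 note: carbachol stimulus at about its EC50 of 1 µM final; % is set by controls: 0 for no effect and ±100 for the full control effect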); conditions: Jurkat NFAT-bla M1, carbachol, beta-lactamase ratio, 5 h; series mostly up to 38 µM
# Outline: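 Jurkat cells carrying an NFAT-driven β-lactamase reporter and co-transfected muscarinic M1 receptor were treated with compound plus carbachol (1 uM final, an EC50 level) for 5 h at 37 °C. CCF4 loading followed for 1 h at RT; 460/530 nm ratio gave %activity.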
# [18] = Stat Signaling Pathway (AID 446; active = well fitted curve in either direction with a large enough effect, not every such curve was filed as active;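 note: ME-180 cervical cancer cells given 40 pM IL-6 alongside compound; SIE-controlled beta-lactamase reporter measured as 460/530 nm FRET emission ratio; % is set by controls: 0 for no effect and ±100 for the full control effect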); conditions: ME-180 SIE beta-lactamase reporter, IL-6 stimulated, 5 h; series mostly up to 17.2 µM
# Outline: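 ME-180 SIE-bla cells; overnight plating; cpd + IL-6 40 pM, 5 h, 37 C; LiveBLAzer 2.5 h RT; 460/530 nm emission ratio. Normalized to 300 pM IL-6 and 125 nM JAK inhibitor controls.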
# [19] = target: Glucocorticoid receptor (Homo sapiens) (UniProt P04150); experiment: GR-GFP Redistribution (AID 450;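 active = compounds whose dose series gives a full or clear partial fitted curve of increased nuclear translocation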; note: potency is the fitted concentration of half-maximal effect); conditions: U2OS GR-GFP nuclear translocation, laser cytometry, 2 h
# [20] = target: Lysosomal acid glucosylceramidase (Homo sapiens) (UniProt P04062); experiment: Glucocerebrosidase-p2 (AID 348; in the data active = potency below about 10 µM; note: potency is the fitted concentration of half-maximal effect); conditions: purified GBA, blue fluorogenic substrate, 40 min
# Chain of Lysosomal acid glucosylceramidase (Homo sapiens) (P04062 whole entry, looked up): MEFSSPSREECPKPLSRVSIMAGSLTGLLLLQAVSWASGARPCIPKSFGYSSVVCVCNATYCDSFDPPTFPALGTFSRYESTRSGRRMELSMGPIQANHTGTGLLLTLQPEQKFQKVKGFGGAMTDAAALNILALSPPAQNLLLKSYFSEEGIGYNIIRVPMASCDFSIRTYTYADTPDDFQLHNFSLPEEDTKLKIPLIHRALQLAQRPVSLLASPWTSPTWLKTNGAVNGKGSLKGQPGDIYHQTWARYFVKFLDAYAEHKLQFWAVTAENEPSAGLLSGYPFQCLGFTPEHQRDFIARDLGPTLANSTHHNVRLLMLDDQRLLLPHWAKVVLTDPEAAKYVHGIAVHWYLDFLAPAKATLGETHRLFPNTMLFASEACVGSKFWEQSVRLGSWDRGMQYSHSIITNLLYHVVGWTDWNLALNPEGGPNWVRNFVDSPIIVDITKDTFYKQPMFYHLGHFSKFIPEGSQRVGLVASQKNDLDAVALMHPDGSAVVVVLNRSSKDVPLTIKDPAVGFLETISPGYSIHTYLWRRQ
# Outline: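 Compounds titrated from 0.6 nM upwards against 0.2 nM enzyme in pH 5.9 citric acid/KH2PO4, taurocholate, tween-20; blue fluorogenic substrate 80 uM, 40 min room temperature, stopped and read Ex 365/Em 440 for AC50.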
smiles,measurement,setting,value
O=C(O)CC(O)(CC(=O)O)C(=O)O,Potency,[1],> 92 µM
same,Potency,[2],58 µM (active)
same,Potency,[3],> 92 µM
same,Potency,[4],> 92 µM
same,Potency,[5],> 92 µM
same,Potency,[6],> 92 µM
same,outcome,[7],inactive
same,outcome,[8],inactive
same,outcome,[9],inactive
same,outcome,[10],inactive
same,outcome,[11],inactive
same,outcome,[12],inactive
same,outcome,[13],inactive
COc1cc(C[C@H]2C(=O)OC[C@@H]2Cc2ccc(OC)c(OC)c2)ccc1O,Potency,[14],31.6 µM (active)
same,Potency,[15],> 46 µM
CCCCCCCCCC(=O)O,Potency,[1],> 92 µM
same,Potency,[2],> 92 µM
same,Potency,[3],> 92 µM
same,Potency,[4],> 92 µM
same,Potency,[5],> 92 µM
same,Potency,[6],> 92 µM
same,outcome,[7],inactive
same,outcome,[8],inactive
same,outcome,[9],inactive
same,outcome,[10],inactive
same,outcome,[11],inactive
same,outcome,[12],inactive
same,outcome,[13],inactive
Cc1ccc(OC[C@H](O)[C@H](C)NC(C)C)c2c1CCC2,outcome,[16],inactive
same,Potency,[14],1.58 µM (active) and 398 nM (active)
same,outcome,[17],inactive
same,outcome,[18],inactive
same,Potency,[19],> 46 µM
same,Potency,[15],> 46 µM
C=Cc1ccccc1,Potency,[1],> 92 µM
same,Potency,[2],> 92 µM
same,Potency,[3],> 92 µM
same,Potency,[4],> 92 µM
same,Potency,[5],> 92 µM
same,Potency,[6],> 92 µM
same,outcome,[7],inactive
same,outcome,[8],inactive
same,outcome,[9],inactive
same,outcome,[10],inactive
same,outcome,[11],inactive
same,outcome,[12],inactive
same,outcome,[13],inactive
CN(C)Cc1ccccc1,Potency,[1],> 92 µM
same,Potency,[2],> 92 µM
same,Potency,[3],> 92 µM
same,Potency,[4],> 92 µM
same,Potency,[5],> 92 µM
same,Potency,[6],> 92 µM
same,outcome,[7],inactive
same,outcome,[8],inactive
same,outcome,[9],inactive
same,outcome,[10],inactive
same,outcome,[11],inactive
same,outcome,[12],inactive
same,outcome,[13],inactive
COC(C)=O,Potency,[1],> 92 µM
same,Potency,[2],> 92 µM
same,Potency,[3],> 92 µM
same,Potency,[4],> 92 µM
same,Potency,[5],> 92 µM
same,Potency,[6],> 92 µM
same,outcome,[7],inactive
same,outcome,[8],inactive
same,outcome,[9],inactive
same,outcome,[10],inactive
same,outcome,[11],inactive
same,outcome,[12],inactive
same,outcome,[13],inactive
O=C(O)c1cc2ccccc2c(Cc2c(O)c(C(=O)O)cc3ccccc23)c1O,Potency,[20],> 11.4 µM
same,"activity change, negative = inhibition",[16],13.4% [at 7.69 µM]
same,"activity change, negative = inhibition",[14],-4% [at 2.29 µM]
same,"activity change, negative = inhibition",[17],6.69% [at 7.69 µM]
same,outcome,[18],inactive
same,Potency,[15],> 9.22 µM
CN(C)CCCn1cc(C2=C(c3c[nH]c4ccccc34)C(=O)NC2=O)c2ccccc21,Potency,[14],7.94 µM (active)
same,Potency,[19],> 46 µM
same,Potency,[15],> 46 µM
COC1=CC(=O)C[C@@H](C)[C@@]12Oc1c(Cl)c(OC)cc(OC)c1C2=O,Potency,[14],inactive
same,Potency,[19],> 46 µM
same,Potency,[15],> 46 µM
CCc1ccccc1OC[C@@H](O)CN[C@H]1CCCc2ccccc21,Potency,[14],12.6 µM (active)
same,Potency,[19],> 46 µM
same,Potency,[15],> 46 µM
CC(C)CCNC(=O)[C@H](CC(C)C)NC(=O)[C@H]1O[C@@H]1C(=O)O,outcome,[16],inactive
same,outcome,[17],inactive
same,outcome,[18],inactive
same,Potency,[19],> 20.6 µM
COc1ccc2[nH]c(=O)c3c(c2c1)OC(C)(C)C=C3,Potency,[14],0.316 µM (active)
same,Potency,[19],> 46 µM
same,Potency,[15],> 46 µM
NCCCC(=O)O,outcome,[16],inactive
same,Potency,[14],inactive
same,outcome,[17],inactive
same,Potency,[19],> 46 µM
same,Potency,[15],> 46 µM
C[C@]12CC[C@@H]3c4ccc(OS(=O)(=O)O)cc4CC[C@H]3[C@@H]1CCC2=O,outcome,[16],inactive
same,outcome,[17],inactive
same,outcome,[18],inactive
same,Potency,[19],> 20.6 µM
CC(=O)C1=C(O)C=C2Oc3c(C(C)=O)c(O)c(C)c(O)c3[C@]2(C)C1=O,Potency,[14],2 µM (active)
same,Potency,[19],> 46 µM
same,Potency,[15],> 46 µM
